Among all 1,400 compounds or so, about 1,000 (71%) were called active. Roughly 12% stayed inconclusive and do not appear here. The call rests on the fitted dose curve; in most records, active means well fitted inhibition curve with a large enough effect; inconclusive means small, poorly fitted or top-dose-only effect; inactive means no such curve, though single readings can be large or run the other way. So high a share suggests a set chosen from earlier hits. Not all results are given here. More than one record can exist for a structure, and the calls need not agree.
Experiment: Nrf2 qHTS screen for inhibitors: Nrf2 A549 ARE-Fluc Confirmation Assay for Hit Validation; further: nearly all actives have a fitted effect of over 65% in size
Settings: A549 ARE-firefly luciferase reporter, luminescence; series mostly up to 46.1 µM
Text: Nrf2 is a transcription factor that maintains cellular redox homoestasis and protects cells from xenobiotics. Nrf2 binds to the antioxidant response element (ARE) to induce gene expression of a broad spectrum of genes that encode for antioxidants. […] Finding a small molecule that act as an inhibitor of Nrf2 function would represent a novel therapeutic target that could lead to improvement in survival of patients undergoing chemo- and/or radio- therapy.
In collaboration with the Biswal laboratory, a cell based, luminescence assay (BugLite) was developed to detect the Nrf2 activity using the A549 ARE_Fluc cells (AID 493153). This assay was coupled with a fluorescence based (CellTiter Fluor) cytotoxicity assay to identify and exclude toxic compounds. This coupled assay was used to evaluate selected compounds for hit validation. The data herein is the result of the BugLite assay where decrease in luminescence signal = inhibition of Nrf2 activation. Inhibition is the desired outcome for this assay.
NIH Chemical Genomics Center [NCGC]
NIH Molecular Libraries Probe Centers Network [MLPCN]
Assay Submitter (PI): Shyam Biswal, Johns Hopkins University
[1] Shibata T., et al., Genetic alteration of Keap1 confers constitutive Nrf2 activation and resistance to chemotherapy in gallbladder cancer. Gastroenterology, 2008.
[2] Sjoblom T., et al., The consensus coding sequences of human breast and colorectal cancers. Science, 2006.
Five uL of cell suspension was dispensed into 1536-well white TC-treated plate using the Kalypsys dispenser to achieve a density of 5000 cells/well in all columns except column 1. The plates were incubated at 37deg C at 5% CO2 for 2 hours before 23 nL of compounds were added with the Kalypsys pin tool equipped with a 1,536-pin array. The control compounds Budesonide and Staurosporine were added at a concentration of 2mM. Budesonide was also added as a 1:10 titration, starting at 200uM, to achieve the dose-response control signal. The plates were incubated for 18-24 hour at 37deg C, 5% CO2 followed by a 5ul addition of 5% FBS OPTI-MEM growing media in column 1 as negative control. One microliter of 5x CellTiter Fluor (Promega) was added to each well and the assay plates were incubated at 37deg C, 5% CO2 for 30 minutes. The fluorescence signal was read using the PerkinElmer ViewLux plate reader (Ex = 405 nm /Em = 525 nm) for a 3 second exposure. After the signal was taken, 3 uL of 3x BugLite was dispensed into all wells. The plates were then incubated at room temperature for 15 minutes. A second ViewLux read (40 sec exposure) was performed to detect the luminescence signal. Cytotoxicity was assessed through the first fluorescent read while biochemical activity against Nrf2 was measured in the luminescent read. The data was normalized to the positive and negative controls.
Potency means the concentration at half of the fitted maximal effect.

Row | Structure (SMILES) | Potency
1 | COCCn1c(SCC(=O)Nc2ccccc2F)nc2c(c1=O)SCC2 | inactive
2 | Cc1ccc(S(=O)(=O)N2C[C@@H]3CCCC[C@@H]3[C@@H](C)[C@H]2c2cn(Cc3ccccc3)c3ccc(F)cc23)cc1 | 5.17 µM (active)
3 | O=C(CN1C(=O)c2ccccc2S1(=O)=O)N1CCc2ccccc21 | 3.66 µM (active)
4 | Cc1cccc(N2CCN(C(=O)CCS(=O)(=O)c3ccc4c(c3)NC(=O)C(C)S4)CC2)c1C (stereo unspecified) | 18.4 µM (active)
5 | Cc1csc[n+]1CCC1CCCCC1 | 9.2 µM (active)
6 | Cc1ccc(NC(=O)C2CC(=O)N(c3ccc4c(c3)OCCO4)C2)cc1S(=O)(=O)N1CCCCCC1 (stereo unspecified) | 20.6 µM (active)
7 | Cc1ccc(NS(=O)(=O)c2cccs2)cc1S(=O)(=O)N1CCCCCC1 | inactive
8 | CCC(C)N1C(=O)S/C(=C/c2ccc(Sc3nc4ccccc4[nH]3)o2)C1=O (stereo unspecified) | 20.6 µM (active)
9 | OCCCNc1nccc(-c2cc(Nc3cccc(Cl)c3)ncn2)n1 | 1.46 µM (active)
10 | CCCOc1ccc(Cc2c(Cl)nc(SC)nc2NC)cc1 | 6.51 µM (active)
11 | CC(=O)N1c2ccc(S(=O)(=O)N3CCCC(C(=O)NCc4ccc(Cl)cc4)C3)cc2CC1C (stereo unspecified) | 7.31 µM (active)
12 | Cn1nccc1C(=O)NC1CCCc2c1cnn2-c1ccc(F)cc1F (stereo unspecified) | 2.59 µM (active)
13 | O=C(CSc1nnc2c(n1)[nH]c1ccccc12)NC1CCCCC1 | 2.31 µM (active)
14 | COc1ccc(CCNc2cc(N3CCN(C(=O)c4ccccc4OC)CC3)ccc2[N+](=O)[O-])cc1OC | 4.11 µM (active)
15 | CC1(C)CC(N2CCN(C(c3ccccc3)c3ccccc3)CC2)=CC(=[N+]2CCCCC2)C1 | 4.61 µM (active)
16 | O=C(Nc1ccncc1)c1c(F)cccc1F | 10.3 µM (active)
17 | O=c1[nH]c(SCc2cccc(F)c2)nc2ccccc12 | inactive
18 | CCCOc1ccc(C(=O)Nc2ccc3oc(-c4cccc(Cl)c4Cl)nc3c2)cc1 | 16.4 µM (active)
19 | O=C(CC(O)(C(F)(F)F)C(F)(F)F)Nc1ccc(Cl)c(Cl)c1 | 2.59 µM (active)
20 | N#CC(C#N)=CN=c1ccn(Cc2ccc(Cl)cc2Cl)cc1 | 4.11 µM (active)
21 | Cc1oc2c(F)c(F)c(F)c(F)c2c1S(=O)(=O)Nc1cccc(C(F)(F)F)c1 | 14.6 µM (active)
22 | CN(Cc1cccnc1)C(=O)c1cc(COc2ccc3ncccc3c2)on1 | 5.8 µM (active)
23 | COc1cccc(-c2nnc(NC(=O)c3ccc(S(=O)(=O)N(CC(C)C)CC(C)C)cc3)o2)c1 | 2.59 µM (active)
24 | CCNS(=O)(=O)c1ccc(CCC(=O)N2CCN(c3cc(Cl)ccc3C)CC2)cc1 | 23.1 µM (active)
25 | Brc1c(CSc2nncc3ccccc23)nc2ccccn12 | 6.51 µM (active)
26 | CC(=O)Nc1ccc(Nc2c3ccccc3nc3ccccc23)cc1 | 1.64 µM (active)

Row | Structure (SMILES) | Potency
27 | CC1CCN(S(=O)(=O)c2ccc(NC(=O)C3CC(=O)N(c4ccccc4)C3)cc2)CC1 (stereo unspecified) | inactive
28 | CCCCNc1nc2c(c(=O)n(C)c(=O)n2C)n1Cc1cccc(OC)c1 | 9.2 µM (active)
29 | CC(C)(C)n1ncc2c(=O)n(Cc3ccc(C(=O)c4ccccc4)cc3)cnc21 | 1.3 µM (active)
30 | CC(C)(C)c1ccc(Oc2ccc(N)cc2)cc1 | 5.17 µM (active)
31 | Cc1ccc(S(=O)(=O)N2CCN(c3ncnc4ccccc34)CC2)cc1 | 7.31 µM (active)
32 | O=C1C=C(c2ccnc3cc(Cl)ccc23)C[C@@H](c2ccc3c(c2)OCO3)C1 | 7.31 µM (active)
33 | COc1ccc(CCNC(=O)c2ccc(CS(=O)(=O)c3ccc(Br)cc3)o2)cc1OC | 14.6 µM (active)
34 | C[n+]1ccc(/C=C/c2c[nH]c3ccccc23)cc1 | 1.46 µM (active)
35 | CCOC(=O)c1cnc(-n2nc(C)cc2C)nc1NNc1cc(C)nc(-c2ccccc2)n1 | 5.17 µM (active)
36 | CC(=NNC(=S)N1CCCCCC1)c1ccccn1 | 2.59 µM (active)
37 | CCCCCCCCn1c2c(c(=N)c3c1CCC3)CCCC2 | 6.51 µM (active)
38 | CC(C)Cn1c(N)c(C(=O)COC(=O)CN2C(=O)C3CC=CCC3C2=O)c(=O)n(C)c1=O (stereo unspecified) | 5.8 µM (active)
39 | CC1(C)O[C@@H]2CC3C4C[C@H](F)C5=CC(=O)C=CC5(C)C4C(O)CC3(C)[C@]2(C(=O)CO)O1 (stereo partly specified) | 0.0082 µM (active)
40 | O=C(Nc1ccc(Br)cn1)C1CCN(S(=O)(=O)c2cccs2)CC1 | 5.8 µM (active)
41 | CC(=O)N1CCCc2cc(S(=O)(=O)N3CCCC(C(=O)N4CCN(c5cccc(Cl)c5)CC4)C3)ccc21 (stereo unspecified) | 7.31 µM (active)
42 | COc1ccc(C(=O)C[n+]2ccc(N)c(C)c2C)cc1 | 6.51 µM (active)
43 | O/N=C(\C[n+]1ccccc1)c1ccc(Br)cc1 | 6.51 µM (active)
44 | CC(=O)N1c2ccc(S(=O)(=O)N3CCCC(C(=O)Nc4cccc(Cl)c4)C3)cc2CC1C (stereo unspecified) | 11.6 µM (active)
45 | O=C(CCC(=O)N1CCN(S(=O)(=O)c2ccc(Cl)cc2)CC1)NCc1cccc(C(F)(F)F)c1 | 8.2 µM (active)
46 | Cc1c(Cl)cccc1NC(=O)Cn1cc(C(=O)c2cccs2)c2ccccc21 | 5.8 µM (active)
47 | COc1ccc(CC(=O)Nc2nc(-c3ccc(F)c(F)c3)cs2)cc1OC | 5.8 µM (active)
48 | CCC(C)(C)c1ccc(Oc2ccc(NC(=O)COC(=O)C3=COCCO3)cc2)cc1 | 10.3 µM (active)
49 | c1ccc(C(=NNc2nc3ccccc3s2)c2ccccn2)cc1 | 11.6 µM (active)
50 | COc1ccc(OC)c(Cc2cnc3nc(N)nc(N)c3c2C)c1 | 9.2 µM (active)
51 | CCCN(c1ccc(C(C)C)cc1)S(=O)(=O)c1c(C)[nH]c(=O)[nH]c1=O | inactive
